Screening data from PubChem.
Compounds with a hit are over-represented: about 5.4% of the library has one in this group of screens.
LASV entry inh = blocks Lassa virus binding to or entry into cells; Lassa virus pseudotype entry inhibition, cell reporter; Potency, µM (doses to about 37.9 µM), for inactives: at the top dose activity change, negative = inhibition, actives largely listed as inhibitors; 300,000 tested, 1.2% active; calls by dose curve; tested in HEK293 cells; also: nearly all actives have a fitted effect of over 50% in size
Sm TGR block = S. mansoni TGR enzyme inhibition; purified TGR, DTNB reduction, TNB absorbance 405 nm; Q962Y6; Potency, µM (series often up to 114 µM), for inactives: top-dose activity change, negative = inhibition, actives largely listed as inhibitors; 360,000 tested, 3% active; active = well fitted inhibition curve with a large enough effect; inconclusive = small, poorly fitted or top-dose-only effect; inactive = no such curve, though single readings can be large or run the other way; also: nearly all actives have a fitted effect of over 60% in size
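Kinetic colorimetric format: TGR-catalysed, NADPH-driven DTNB reduction monitored via TNB absorbance. Enzyme dispensed at 20 nM; compound exposure 15 min at room temperature before reaction start.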
Vaccinia mCherry = vaccinia inhibition (mCherry reporter); Potency, µM (doses to about 36.5 µM), for inactives: at the highest dose activity change, negative = inhibition, actives largely listed as inhibitors; 310,000 tested, 0.63% active; Vaccinia virus mCherry reporter infection, fluorescence; calls by dose curve; tested in A549 cells; also: nearly all actives have a fitted effect of over 35% in size
MARV entry inh = Marburg virus entry inhibition; Marburg virus pseudotyped entry inhibition, cell reporter; 300,000 tested, 1.8% active; Potency, µM (series often up to 37.8 µM), inactives show at the top dose activity change, negative = inhibition, usual class: inhibitors; AID 540276; calls by dose curve; tested in HEK293 cells
FMDV inh = antivirals against foot and mouth disease virus. 410,000 tested, 1.2% active. FMDV antiviral cell-based qHTS. Potency, µM (titrated, usually from 57.9 µM), for inactives: top-dose activity change, negative = inhibition, actives largely listed as inhibitors; calls by dose curve; tested in HEK293T cells; also: read-out not given here; nearly all actives have a fitted effect of over 45% in size
Vaccinia Venus = vaccinia inhibition (Venus reporter). Vaccinia virus Venus reporter expression, fluorescence. Potency, µM (top dose mostly 36.5 µM), without a hit: at the highest dose activity change, negative = inhibition, hits mostly inhibitors. 330,000 tested, 0.46% active. AID 720580; calls by dose curve; tested in A549 cells; also: nearly all actives have a fitted effect of over 30% in size
Active calls of the source: *; i = inactive; u = inconclusive; x = no result given; [ ] = remark or other dose. % is scaled to controls: 0 for no effect and ±100 for the full control effect; potency is read from the fitted curve at half-maximal effect.

SMILES	LASV entry inh	Sm TGR block	Vaccinia mCherry	MARV entry inh	FMDV inh	Vaccinia Venus
Cc1ccc(-c2nc(CCNC(=O)C(=O)Nc3ccc(C)c(Cl)c3)cs2)cc1	10%[46.1 µM]	5%	-5%	x	-25%	-7%
C#CCOCCOCCOCCNc1nc(N2CCN(C(=O)CCCCCCCCCCNC(=O)[C@@H](CCC(=O)O)n3cc(CCCCCN)nn3)CC2)nc(N2CCN(C(=O)CCCCCCCCCCNC(=O)[C@H](CCCCN)n3cc(C[C@@H](C)CC)nn3)CC2)n1	x	-27%	i	x	-25%	u
COc1ccccc1N1CCN(C(=O)Cn2c(=O)n3nc(-c4cccc(C)c4)nc3c3ccccc32)CC1	25%[46.1 µM]	3%	-5%	x	-8%	-9%
O=C(Nc1ccncc1)c1ccc(Cl)c(S(=O)(=O)N2CCCC2)c1	-9%	-2%	-21%	u	-9%	-16%
COc1cc(/C=C/C(=O)Nc2ccc(OC)c(S(=O)(=O)N3CCOCC3)c2)ccc1OC(F)F	13µM*	x	u	u	u	u
Cc1oc(-c2ccccc2)nc1CS(=O)CC(=O)NC1CCCC1 (centres undefined)	x	7.9µM*	i	x	4%	-10%
COC(=O)C1=C(C)NC(C)=C(C(=O)OC)C1c1ccc(-c2cc(Cl)ccc2Cl)o1	u	-34%	-14%	-28%	-12%	-3%
COc1ccc(S(=O)(=O)N2CCN(Cc3cccc([N+](=O)[O-])c3)CC2)cc1	12%	x	i	u	-22%	-11%
Cc1ccc(S(=O)(=O)CNC(=S)c2cccc(C)c2)cc1	7%	3.5µM*	x	4%	3%	x
COc1cccc(-c2nc3cc(SC)ccc3cc2CN(C(=O)c2sccc2C)C2CC2)c1	x	x	i	x	-3%	-14%
Cn1c(C(C#N)C2=C(Cl)C(=O)N(c3ccccc3)C2=O)nc2ccccc21 (centres undefined)	x	45µM*	x	-3%	x	x
Cc1cc(C)cc(NC(=O)Cn2c(=O)n(C(C)C)c(=O)c3oc4ccccc4c32)c1	19%[46.1 µM]	2%	-5%	x	-21%	-4%
O=C(/C=C1\C(=O)Nc2ccccc21)/C=C1\C(=O)Nc2ccccc21	x	13µM*	x	x	u	x
CCCCn1c(=O)[nH]c(=O)c2c1nc(-c1ccc(-c3ccccc3Br)o1)n2CC	-13%	13µM*	x	-23%	0%	-26%
c1ccc(-c2nnc(-c3ccccn3)s2)nc1	u	12%	0%	1.1µM*	-75%	-2%
CC1=NN(c2ccccc2)C(=O)/C1=C/C=C/c1ccccc1	-21%	-11%	-8%	u	35µM*	6%
CCCCn1c(O)c(C(CC)=Nc2ccc(OC)cc2OC)c(=O)[nH]c1=O	u	-15%	x	u	18µM*	x
C/C=C(\C)C(=O)OC1c2c(ccc3ccc(=O)oc23)OC(C)(C)C1OC(C)=O (centres undefined)	-3%	-25%	i	-22%	-12%	-1%
CCOC(=O)C1CCN(C(=O)Cn2ncc3c4ccccc4n(Cc4ccccc4)c3c2=O)CC1	-26%[46.1 µM]	5%	-14%	1%[46.1 µM]	-27%	-16%
CCCOc1ccc(N2C(=O)CC(N3CCN(c4ccccc4OC)CC3)C2=O)cc1 (centres undefined)	x	50µM*	1%	3%	u	1%
O=C(Cn1ncc(Cl)c(Cl)c1=O)NCC1CCCCC1	18µM*	35µM*	-26%	u	28µM*	u
CC(C)c1ccc(S(=O)(=O)c2cnc(SCC(=O)Nc3ccc4c(c3)OCCO4)[nH]c2=O)cc1	8%[46.1 µM]	-7%	1%	u	-13%	6%
CCC(C)N1CCN(C(=O)C2CCN(S(=O)(=O)c3c(C)noc3/C=C/c3ccco3)CC2)CC1 (centres undefined)	x	45µM*	x	x	-13%	x
COC(=O)N[C@@H](c1ccc2ccccc2c1)C(C(C)=O)C(=O)OC (some centres undefined)	x	x	x	-16%[14.2 µM]	x	x
COc1ccc(S(=O)(=O)c2c(Nc3ccc(F)cc3)sc(C(=O)c3ccc(C)cc3C)c2N)cc1	-3%[46.1 µM]	1%	-10%	x	-8%	-17%
SMILES	LASV entry inh	Sm TGR block	Vaccinia mCherry	MARV entry inh	FMDV inh	Vaccinia Venus
COc1ccccc1CNC(=O)c1ccc(-c2ccccc2C(F)(F)F)o1	u	u	11µM*	-25%	-4%	u
CC[C@@H]1[C@H]2CCCC(=O)N3CC[C@@H](C[C@@H]1OC(=O)NCc1ccccc1)[C@@H]23	x	35µM*	-13%	x	-11%	-10%
COc1cc(NC(=O)C2=C(C)OCCS2)c(Cl)cc1C(=O)NCCN(C)C	-39%[46.1 µM]	-10%	-3%	10µM*	-11%	-21%
COc1ccc(-c2c3c(cc4ncn(Cc5ccccc5)c24)COC3=O)cc1	x	32µM*	-7%	x	-10%	-24%
O=C(c1cccc(C(F)(F)F)c1)C1CCCN(Cc2ccccc2O)C1 (centres undefined)	-1%	0%	-5%	-12%[46.1 µM]	-11%	1%
COc1cccc(C2C(C(=O)/C=C/c3ccco3)=C(O)C(=O)N2CCN2CCOCC2)c1 (centres undefined)	19%[46.1 µM]	4.5µM*	i	11%[46.1 µM]	-4%	3%
Cc1nn(-c2ccccc2)c(Cl)c1/C=N/Nc1ccc(Cl)c(C(=O)O)c1	u	-18%	-7%	2µM*	10µM*	-8%
O=C(Nc1cccc(C(F)(F)F)c1)c1ccc(Cn2cc(Br)cn2)o1	2%	-23%	x	u	-27%	x
